Source: PubChem BioAssay
Calls of active or inactive are those of the source. Rule as the data show it, unless noted: active = inhibition above about 28%; inactive = the rest.

How the values were obtained:
[1] = molecular target: Nuclear receptor coactivator 3 (Homo sapiens) (UniProt Q9Y6Q9); assay: NCOA3 GAL4-fusion reporter inhibition – cell-based, luminescence, quadruplicate, confirmation (AID 588792;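 active = mean inhibition over 43.08%, the solvent-only control mean plus 3 SD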;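 also: 0% = DMSO treated cells and 100% = gossypol at 36 µM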); conditions: HEK293 GAL4-SRC3 luciferase reporter, at 3.6 µM, active compounds read high
Chain of Nuclear receptor coactivator 3 (Homo sapiens) (Q9Y6Q9 whole entry, looked up, the tested form may be a part): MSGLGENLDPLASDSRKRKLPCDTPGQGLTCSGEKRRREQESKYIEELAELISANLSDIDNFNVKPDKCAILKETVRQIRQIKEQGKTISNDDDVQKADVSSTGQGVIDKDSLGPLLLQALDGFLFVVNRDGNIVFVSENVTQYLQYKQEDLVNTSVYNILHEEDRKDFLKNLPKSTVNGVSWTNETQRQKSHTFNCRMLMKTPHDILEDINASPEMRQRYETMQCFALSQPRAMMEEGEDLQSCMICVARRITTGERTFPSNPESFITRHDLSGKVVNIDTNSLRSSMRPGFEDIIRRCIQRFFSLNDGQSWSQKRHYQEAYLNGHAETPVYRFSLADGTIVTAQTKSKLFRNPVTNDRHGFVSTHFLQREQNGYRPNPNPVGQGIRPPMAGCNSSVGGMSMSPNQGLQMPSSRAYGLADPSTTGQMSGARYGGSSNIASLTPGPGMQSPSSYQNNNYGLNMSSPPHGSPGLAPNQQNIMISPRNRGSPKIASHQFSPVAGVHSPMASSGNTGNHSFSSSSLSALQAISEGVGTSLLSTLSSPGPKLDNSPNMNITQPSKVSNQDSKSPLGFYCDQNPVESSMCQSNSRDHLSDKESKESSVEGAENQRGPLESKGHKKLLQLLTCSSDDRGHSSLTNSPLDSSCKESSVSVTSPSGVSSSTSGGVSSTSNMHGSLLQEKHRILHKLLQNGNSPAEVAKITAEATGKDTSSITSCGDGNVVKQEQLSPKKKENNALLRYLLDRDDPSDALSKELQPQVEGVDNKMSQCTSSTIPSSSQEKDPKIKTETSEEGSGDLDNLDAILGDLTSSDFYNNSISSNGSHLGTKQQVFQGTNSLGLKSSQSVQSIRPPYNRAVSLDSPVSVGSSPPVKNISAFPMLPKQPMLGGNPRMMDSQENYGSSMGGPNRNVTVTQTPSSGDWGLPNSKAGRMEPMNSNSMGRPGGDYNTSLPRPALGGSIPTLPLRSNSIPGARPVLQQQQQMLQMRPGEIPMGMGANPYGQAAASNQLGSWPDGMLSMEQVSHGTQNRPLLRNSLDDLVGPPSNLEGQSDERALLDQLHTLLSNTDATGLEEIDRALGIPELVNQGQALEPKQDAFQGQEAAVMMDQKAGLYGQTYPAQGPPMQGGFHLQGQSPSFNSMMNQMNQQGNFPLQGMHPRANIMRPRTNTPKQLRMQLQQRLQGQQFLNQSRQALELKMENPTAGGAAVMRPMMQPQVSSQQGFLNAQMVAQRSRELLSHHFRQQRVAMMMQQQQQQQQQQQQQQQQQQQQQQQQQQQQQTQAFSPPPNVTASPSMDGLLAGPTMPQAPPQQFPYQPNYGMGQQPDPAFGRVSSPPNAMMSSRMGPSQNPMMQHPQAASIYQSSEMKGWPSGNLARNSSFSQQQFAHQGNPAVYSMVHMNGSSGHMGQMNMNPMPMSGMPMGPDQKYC

[2] = tested on: transactivating tegument protein VP16 (Human herpesvirus 1), Gal4-VP16 luciferase reporter; assay: repression of VP16-driven luciferase reporter – cell-based, luminescence, high throughput, counter-screen for SRC3 inhibitor project (AID 588794; in the data active = inhibition above about 30%); conditions: mammalian cells, at 3.6 µM, active compounds read high
[3] = molecular target: Nuclear receptor coactivator 1 (Homo sapiens) (UniProt Q15788); assay: NCOA1 GAL4-fusion reporter inhibition – cell-based, luminescence, quadruplicate, confirmation (AID 588820;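 active = mean inhibition above 46.68%, the untreated control wells mean plus 3 SD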;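 also: 0% = DMSO wells and 100% = gossypol 36 µM treated wells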); conditions: HEK293 GAL4-SRC1 luciferase reporter, at 3.6 µM, active compounds read high
Chain of Nuclear receptor coactivator 1 (Homo sapiens) (Q15788 whole entry, looked up, the tested form may be a part): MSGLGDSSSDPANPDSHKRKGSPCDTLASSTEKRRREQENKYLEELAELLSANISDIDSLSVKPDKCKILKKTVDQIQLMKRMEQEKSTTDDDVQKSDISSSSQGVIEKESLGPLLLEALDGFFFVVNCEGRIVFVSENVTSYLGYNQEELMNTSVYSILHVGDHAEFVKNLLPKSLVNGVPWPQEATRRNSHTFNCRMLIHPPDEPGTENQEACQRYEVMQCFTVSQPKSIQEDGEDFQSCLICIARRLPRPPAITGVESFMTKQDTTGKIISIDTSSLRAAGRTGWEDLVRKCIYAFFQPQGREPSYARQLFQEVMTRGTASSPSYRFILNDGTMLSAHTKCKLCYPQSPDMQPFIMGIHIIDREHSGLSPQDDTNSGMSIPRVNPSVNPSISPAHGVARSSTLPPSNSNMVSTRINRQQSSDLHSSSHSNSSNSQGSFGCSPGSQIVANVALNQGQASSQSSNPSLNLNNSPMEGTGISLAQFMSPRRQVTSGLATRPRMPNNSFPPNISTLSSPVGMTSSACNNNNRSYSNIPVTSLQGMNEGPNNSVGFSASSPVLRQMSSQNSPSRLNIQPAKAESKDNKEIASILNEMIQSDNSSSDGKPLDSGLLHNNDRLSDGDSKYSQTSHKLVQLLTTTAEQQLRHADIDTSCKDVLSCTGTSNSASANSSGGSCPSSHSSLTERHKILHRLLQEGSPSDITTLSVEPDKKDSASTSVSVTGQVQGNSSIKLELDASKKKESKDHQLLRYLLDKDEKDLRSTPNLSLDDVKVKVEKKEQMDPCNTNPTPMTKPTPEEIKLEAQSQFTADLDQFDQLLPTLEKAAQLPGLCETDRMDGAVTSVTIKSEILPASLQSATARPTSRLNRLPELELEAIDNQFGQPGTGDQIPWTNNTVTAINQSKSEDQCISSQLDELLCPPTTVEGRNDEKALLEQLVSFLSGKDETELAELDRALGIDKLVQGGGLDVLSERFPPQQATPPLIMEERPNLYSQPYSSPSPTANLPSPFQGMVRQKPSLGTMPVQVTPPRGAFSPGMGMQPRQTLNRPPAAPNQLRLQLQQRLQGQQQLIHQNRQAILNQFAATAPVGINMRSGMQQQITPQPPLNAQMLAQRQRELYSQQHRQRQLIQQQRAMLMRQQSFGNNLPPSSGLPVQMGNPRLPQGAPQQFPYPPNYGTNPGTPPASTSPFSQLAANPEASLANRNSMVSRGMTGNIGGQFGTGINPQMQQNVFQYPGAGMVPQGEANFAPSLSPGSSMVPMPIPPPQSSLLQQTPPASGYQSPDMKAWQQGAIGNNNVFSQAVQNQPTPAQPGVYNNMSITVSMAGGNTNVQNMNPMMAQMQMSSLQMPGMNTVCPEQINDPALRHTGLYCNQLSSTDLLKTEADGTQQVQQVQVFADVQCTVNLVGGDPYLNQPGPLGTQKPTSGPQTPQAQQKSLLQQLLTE

[4] = repression of VP16-driven luciferase reporter – cell-based, luminescence, high throughput, counter-screen for SRC1 inhibitor project (AID 588824; in the data active = inhibition above about 25%); conditions: cell-based VP16 transactivation luciferase luminescence; at 3.6 µM; active compounds read high
[5] = StAR promoter reporter inhibitors, counter-screen for LRH-1 inverse agonist project, cell-based, luminescence, high throughput (AID 651611); conditions: StAR promoter luciferase reporter counterscreen, at 3.6 µM, active compounds read high
[6] = molecular target: Nuclear receptor subfamily 5 group A member 2 (Homo sapiens) (UniProt O00482); assay: NR5A2 activity suppression in reporter cells – cell-based, luminescence, confirmation (AID 651613; in the data active = inhibition above about 42%;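 also: HEK293T cells co-transfected with LRH-1 and StAR promoter luciferase reporter; 0% = vehicle wells and 100% = parental cells lacking receptor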); conditions: cell-based LRH-1 luciferase reporter, inverse agonism; at 3.6 µM; active compounds read high
[7] = molecular target: Steroidogenic factor 1 (Homo sapiens) (UniProt Q13285); assay: inverse agonism at SF1 nuclear receptor – cell-based, luminescence, high throughput, counter-screen for LRH-1 inverse agonist project (AID 651614; in the data active = inhibition above about 44%;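 also: cells cotransfected with StAR promoter reporter and SF1 expression vector; 0% = vehicle on cells with receptor and 100% = vehicle on cells lacking receptor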); conditions: cell-based SF1 luciferase reporter, at 3.6 µM, active compounds read high
Chain of Steroidogenic factor 1 (Homo sapiens) (Q13285 whole entry, looked up, the tested form may be a part): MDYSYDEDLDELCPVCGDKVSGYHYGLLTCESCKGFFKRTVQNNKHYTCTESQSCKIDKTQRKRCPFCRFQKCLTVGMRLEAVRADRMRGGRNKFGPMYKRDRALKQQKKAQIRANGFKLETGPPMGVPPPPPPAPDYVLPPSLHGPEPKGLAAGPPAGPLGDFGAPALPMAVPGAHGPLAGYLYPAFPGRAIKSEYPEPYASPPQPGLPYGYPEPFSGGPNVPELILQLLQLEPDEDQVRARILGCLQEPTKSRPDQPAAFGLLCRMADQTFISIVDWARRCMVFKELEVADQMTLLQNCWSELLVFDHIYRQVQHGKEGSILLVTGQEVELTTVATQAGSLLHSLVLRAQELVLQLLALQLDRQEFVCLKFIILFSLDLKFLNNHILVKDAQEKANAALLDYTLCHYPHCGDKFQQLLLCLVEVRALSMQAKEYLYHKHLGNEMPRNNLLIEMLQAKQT

[8] = compounds suppressing VP16-driven luciferase signal – cell-based, luminescence, high throughput, counter-screen for LRH-1 inverse agonist project (AID 651615; in the data active = inhibition above about 33%); conditions: Gal4-VP16 luciferase reporter cells, at 3.6 µM, active compounds read high
[9] = tested on: transactivating tegument protein VP16 (Human herpesvirus 1); assay: compounds suppressing VP16-driven luciferase signal – cell-based, luminescence, single concentration, counter-screen for SRC2 inhibitor project (AID 652007; in the data active = inhibition above about 36%); conditions: cell-based VP16 transactivation luciferase reporter, at 8.9 µM, active compounds read high
[10] = molecular target: Nuclear receptor coactivator 2 (Homo sapiens) (UniProt Q15596); assay: inhibition of GAL4-SRC2 driven luciferase expression – cell-based, luminescence, HEK293, triplicate, confirmation (AID 652008;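 active = mean inhibition above 46.5%, the solvent-only control mean plus 3 SD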;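 also: 0% = DMSO-treated cells and 100% = Gossypol at 36 µM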); conditions: HEK293 GAL4-SRC2 luciferase reporter, at 8.9 µM, active compounds read high
Chain of Nuclear receptor coactivator 2 (Homo sapiens) (Q15596 whole entry, looked up, the tested form may be a part): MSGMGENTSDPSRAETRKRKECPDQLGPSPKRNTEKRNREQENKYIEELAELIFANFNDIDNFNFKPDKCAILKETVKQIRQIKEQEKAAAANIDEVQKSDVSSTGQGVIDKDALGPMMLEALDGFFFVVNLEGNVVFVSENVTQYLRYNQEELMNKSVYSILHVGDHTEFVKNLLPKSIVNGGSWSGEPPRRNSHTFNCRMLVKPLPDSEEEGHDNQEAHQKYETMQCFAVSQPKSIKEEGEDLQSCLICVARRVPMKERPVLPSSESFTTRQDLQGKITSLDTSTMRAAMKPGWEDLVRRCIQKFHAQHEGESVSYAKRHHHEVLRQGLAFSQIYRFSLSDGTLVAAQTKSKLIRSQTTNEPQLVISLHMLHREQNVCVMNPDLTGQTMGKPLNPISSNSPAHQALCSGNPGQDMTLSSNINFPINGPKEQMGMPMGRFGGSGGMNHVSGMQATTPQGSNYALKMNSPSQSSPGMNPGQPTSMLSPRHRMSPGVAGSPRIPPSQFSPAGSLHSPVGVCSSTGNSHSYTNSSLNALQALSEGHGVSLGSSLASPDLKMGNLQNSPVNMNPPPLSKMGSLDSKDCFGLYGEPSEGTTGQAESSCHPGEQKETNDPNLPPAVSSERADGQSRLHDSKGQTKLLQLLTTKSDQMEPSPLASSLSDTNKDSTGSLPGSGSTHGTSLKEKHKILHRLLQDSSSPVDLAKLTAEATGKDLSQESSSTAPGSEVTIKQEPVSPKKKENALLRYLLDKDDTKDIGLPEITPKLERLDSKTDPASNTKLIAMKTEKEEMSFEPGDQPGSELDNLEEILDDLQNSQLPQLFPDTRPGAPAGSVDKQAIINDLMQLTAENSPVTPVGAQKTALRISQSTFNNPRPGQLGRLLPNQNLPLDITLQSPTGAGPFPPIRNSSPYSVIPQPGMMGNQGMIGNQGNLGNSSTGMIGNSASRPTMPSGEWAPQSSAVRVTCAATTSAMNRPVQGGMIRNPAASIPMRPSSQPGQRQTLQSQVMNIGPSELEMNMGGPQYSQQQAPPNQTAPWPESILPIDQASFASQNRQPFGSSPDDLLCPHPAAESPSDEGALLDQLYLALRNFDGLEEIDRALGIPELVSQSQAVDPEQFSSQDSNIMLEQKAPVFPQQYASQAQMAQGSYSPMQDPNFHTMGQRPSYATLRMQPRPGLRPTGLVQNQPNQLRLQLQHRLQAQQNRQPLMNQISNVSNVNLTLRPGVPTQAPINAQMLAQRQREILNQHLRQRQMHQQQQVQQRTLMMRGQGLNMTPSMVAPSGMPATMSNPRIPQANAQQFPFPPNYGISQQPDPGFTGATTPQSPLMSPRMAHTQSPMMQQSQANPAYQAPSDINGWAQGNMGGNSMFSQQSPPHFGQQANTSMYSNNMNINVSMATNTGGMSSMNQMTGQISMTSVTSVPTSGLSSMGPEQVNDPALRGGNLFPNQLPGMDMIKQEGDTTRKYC

Measured: inhibition

CC1=C(C(=O)OCc2ccc3c(c2)OCO3)C(c2ccc(F)cc2)NC(=O)N1 (stereo not given)
inactive: [9] 16.1%
active: [1] 77.2% | [2] 66.2% | [3] 70.7% | [4] 67.6% | [5] 49.1% | [6] 71.3% | [7] 62.8% | [8] 85.2% | [10] 58.7%

COc1ccccc1-c1nnc(Sc2nc([N+](=O)[O-])nn2C)o1
active: [1] 58.5% | [2] 32.7% | [4] 36.4% | [5] 59.9% | [6] 62% | [8] 64.1% | [9] 46.1% | [10] 65.3%
inactive: [3] 18.7% | [7] 38.3%

O=c1cnnc(N/N=C/c2ccccn2)[nH]1
active: [1] 81.9% | [2] 68.9% | [3] 76% | [4] 54.8% | [5] 87.7% | [6] 103% | [7] 83.3% | [8] 65.3%
inactive: [9] -24.3% | [10] 26.5%

O=C(N/N=C\c1ccc([N+](=O)[O-])o1)C1COc2ccccc2O1 (stereo not given)
active: [7] 49.8% | [9] 40.8% | [10] 51.5%
inactive: [1] 35.9% | [2] 9.31% | [3] -8.42% | [4] -19.5% | [5] 27.1% | [6] 40.7% | [8] -8.47%

CC1CC(C)C(=O)C(C(CC2CC(=O)NC(=O)C2)OC(=O)CC(=O)c2ccccc2)C1 (stereo not given)
active: [1] 93.1% | [2] 88.9% | [3] 81.3% | [4] 87.8% | [5] 91.6% | [6] 108% | [7] 96.9% | [8] 91.7% | [9] 37.2% | [10] 52.5%
